A selection: hits, their analogues and other compounds. The true share with any hit is near 7.3%.
SMN2 splice enh: enhancers of SMN2 splice variant expression | hit rate 2.8% among 210,000 | HEK293 SMN2-luciferase splicing reporter, luminescence, 30-36 h | Potency, µM (top dose mostly 46.1 µM), hits mostly activators; note: nearly all actives have a fitted effect of over 55% in size
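HEK293 cells carry an SMN2 minigene-luciferase reporter in which exon 7 inclusion puts luciferase in frame. Cells were seeded at 2000 cells/well, attached for 10-12 hours, then exposed to compounds for 30-36 hours at 37C before ONE-Glo luminescence.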
Rab9 prom act: Rab9 promoter activation; Huh7 Rab9 promoter-luciferase reporter, luminescence, 24 h; Potency, µM (doses to about 9.22 µM), most hits filed as activators; hit rate 2.8% among 320,000; note: nearly all actives have a fitted effect of over 60% in size
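Huh7 reporter line, Rab9 promoter upstream of luciferase. Compound exposure 24 h at 37 °C in reduced-serum medium with 10% FBS. Read-out: luminescence.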
ELG1 genotoxic: genotoxicity induction in ELG1-luciferase HEK293T cells. HEK293T ELG1-luciferase reporter, luminescence, 16 h. hit rate 1.3% among 330,000. Potency, µM (highest dose often 46 µM), usual class: activators; note: nearly all actives have a fitted effect of over 60% in size
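HEK293T cells expressing luciferase-tagged ELG1 were treated with compound or DMSO for 16 hr at 37°C. Luciferase activity was then read after 30 min with ONE-Glo at room temperature; rising signal flags genetic stress.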
FLuc counter: inhibits or activates purified firefly luciferase, miR-21 counter-screen; P08659; purified FLuc, Km substrates, luminescence inhibition; Potency, µM (highest dose often 57.5 µM), usual class: inhibitors; hit rate 6.9% among 360,000; AID 588342; note: nearly all actives have a fitted effect of over 55% in size
Target sequence (P08659 whole entry, looked up): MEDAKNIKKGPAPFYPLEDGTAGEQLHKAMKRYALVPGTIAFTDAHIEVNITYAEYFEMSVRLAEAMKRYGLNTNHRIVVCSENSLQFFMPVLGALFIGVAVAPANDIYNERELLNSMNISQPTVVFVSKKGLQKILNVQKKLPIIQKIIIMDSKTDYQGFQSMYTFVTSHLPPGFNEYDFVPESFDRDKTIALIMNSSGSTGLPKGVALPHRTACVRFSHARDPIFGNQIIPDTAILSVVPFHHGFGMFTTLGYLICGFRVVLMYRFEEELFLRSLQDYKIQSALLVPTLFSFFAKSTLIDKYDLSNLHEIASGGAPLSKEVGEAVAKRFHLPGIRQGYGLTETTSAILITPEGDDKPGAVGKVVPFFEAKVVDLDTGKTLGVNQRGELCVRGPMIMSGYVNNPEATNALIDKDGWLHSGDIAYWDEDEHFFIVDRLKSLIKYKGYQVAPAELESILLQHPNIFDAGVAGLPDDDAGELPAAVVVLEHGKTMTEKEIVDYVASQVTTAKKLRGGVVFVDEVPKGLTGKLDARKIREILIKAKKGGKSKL
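Purified P. pyralis luciferase (10nM final) with 10uM D-luciferin and 10uM ATP (Km levels) in 50mM Tris acetate pH 7.5, 10mM Mg acetate, 0.01% Tween-20, 0.05% BSA; qHTS 6-point titration, ~60 µM downward; luminescence read.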
NPC1 prom act: activators of NPC1 promoter. Potency, µM (doses to about 9.22 µM), hits mostly activators. Huh7 NPC1 promoter luciferase reporter, 24 h. hit rate 2.4% among 320,000; note: nearly all actives have a fitted effect of over 60% in size
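Readout is luciferase luminescence, reflecting NPC1 promoter activation in stably transfected Huh7 cells after 24 h compound exposure at 37 °C in reduced-serum medium with 10% FBS.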
uPA surface inh: inhibitors of cell surface uPA generation | cell surface uPA generation assay, qHTS | Potency, µM (top dose mostly 38.3 µM), most hits filed as inhibitors | hit rate 0.31% among 330,000 | AID 540303; active = well fitted inhibition curve with a large enough effect; inconclusive = small, poorly fitted or top-dose-only effect; inactive = no such curve, though single readings can be large or run the other way; tested in mouse RAW 264.7 cells; note: nearly all actives have a fitted effect of over 55% in size
Of the large screens only hits and unclear results are named; the others gave an inactive call. Unless noted, calls come from the whole dose curve; as a rule, active = well fitted curve in the direction sought with a large enough effect; inconclusive = small, poorly fitted or top-dose-only effect, or another doubt; inactive = no such curve, though single readings can be large; an effect the other way counts as inactive or inconclusive.

Clc1cc(Cl)c2nc(N3CCCCC3)sc2c1	SMN2 splice enh inconclusive, Rab9 prom act 3.98µM, ELG1 genotoxic inconclusive, FLuc counter 8.49µM, NPC1 prom act 2.82µM
COC(=O)c1c(-c2cccs2)csc1NC(=O)COc1ccc(C)cc1	none (no result: SMN2 splice enh, Rab9 prom act, ELG1 genotoxic, NPC1 prom act, uPA surface inh)
COCCn1c(=O)cnc2cnc(N3CCNCC3)nc21	none (no result: Rab9 prom act, ELG1 genotoxic, FLuc counter, NPC1 prom act, uPA surface inh)
O=C(/C=C/NCC(=O)c1ccccc1)c1ccc(Br)cc1	none
CCOc1ccc(CCNC(=O)c2ccc3c(c2)nc2n3CCOC2)cc1OCC	none (no result: SMN2 splice enh, Rab9 prom act, ELG1 genotoxic, NPC1 prom act, uPA surface inh)
O=C(NCC12CC3CC(CC(C3)C1)C2)c1nn2cccnc2c1Cl	none (no result: uPA surface inh)
O=C(CSc1nnnn1C1CCCC1)c1ccc2c(c1)OCCO2	Rab9 prom act 0.63µM, FLuc counter 0.76µM, NPC1 prom act 1.1µM
CC1CCC/C(=C\Nc2ccccc2C(=O)O)C1=O (stereo not given)	FLuc counter 23.9µM (no result: uPA surface inh)
COc1ccc(NC(=O)c2ccc(COc3ccccc3)o2)cc1	FLuc counter 23.9µM
CC1=CC(C)=Nc2ccccc2N1	ELG1 genotoxic 16.4µM, FLuc counter 16.9µM
Nc1nnc(SCC(=O)Nc2ccc3c(c2)OCCO3)s1	ELG1 genotoxic inconclusive, FLuc counter 19µM
CN(C)S(=O)(=O)Nc1ccc2c(c1)Cc1ccccc1-2	SMN2 splice enh inconclusive, ELG1 genotoxic inconclusive, FLuc counter 26.9µM
Cc1nnc(S(=O)(=O)c2ccc(N=Nc3c(N)nc(N)nc3N)cc2)s1	none (no result: Rab9 prom act, ELG1 genotoxic, FLuc counter, NPC1 prom act, uPA surface inh)
CCc1ccccc1NC(=O)CSc1nc2ccccc2nc1Cc1cccc(OC)c1	none (no result: SMN2 splice enh, Rab9 prom act, ELG1 genotoxic, NPC1 prom act, uPA surface inh)
Cc1ccc(NC(=O)c2cc(-c3cccs3)on2)cc1	ELG1 genotoxic 11.2µM, FLuc counter 2.39µM
COc1ccc(N2CCN(C(=O)CCn3c(=O)c4cccn4c4cccnc43)CC2)cc1	none (no result: SMN2 splice enh, Rab9 prom act, ELG1 genotoxic, NPC1 prom act, uPA surface inh)
Cc1cc(C)n(-c2cc(C(C)(C)C)nc3c(-c4ccccc4)cnn23)n1	Rab9 prom act 2.8µM, ELG1 genotoxic inconclusive, FLuc counter 1.9µM, NPC1 prom act 2.5µM (no result: SMN2 splice enh)
O=C(NNC(=O)c1cc(-c2ccc(Cl)cc2Cl)nc2ccccc12)Nc1ccccc1	FLuc counter 6.75µM
CCC(C)(C)NC(=S)Nc1ccc(-c2nc3ccc(C)cc3s2)cc1	Rab9 prom act 2.8µM, ELG1 genotoxic 9.2µM, FLuc counter 2.7µM, NPC1 prom act 4.5µM
N#Cc1ccccc1Cn1c(=O)n(CCCC(=O)NCc2ccc3c(c2)OCO3)c(=O)c2sccc21	none (no result: Rab9 prom act, ELG1 genotoxic, NPC1 prom act, uPA surface inh)
COc1ccc(C(O)c2nc3ccccc3s2)cc1 (stereo not given)	none (no result: uPA surface inh)
COc1cccc(/C=N/n2c(C)nc3ccccc32)c1OC	FLuc counter inconclusive
COc1ccc(OC)c(NC(=O)CSc2nccn2Cc2ccco2)c1	FLuc counter 15µM (no result: SMN2 splice enh)
O=C(OCCc1cc2ccccc2c(=O)o1)c1cccs1	FLuc counter 4.3µM (no result: SMN2 splice enh)
COc1cccc(CNC(=O)C(=O)NCC(c2ccc3c(c2)OCO3)N2CCOCC2)c1 (stereo not given)	none (no result: SMN2 splice enh, Rab9 prom act, ELG1 genotoxic, NPC1 prom act, uPA surface inh)
Cc1nc2c(-c3ccccc3)c(C)nn2c(C)c1CCC(=O)N1CCOCC1	none
COc1ccc(C(=O)COC(=O)c2ccco2)cc1	ELG1 genotoxic inconclusive, FLuc counter 1.1µM, NPC1 prom act inconclusive
Cn1c(SCC(=O)NN2C(=O)NC(C)(c3ccccc3)C2=O)nnc1-c1ccncc1 (stereo not given)	none (no result: SMN2 splice enh, Rab9 prom act, FLuc counter, NPC1 prom act)
Cc1nc(SCC(=O)Nc2ccc3c(c2)OCCO3)nc(C)c1C	SMN2 splice enh inconclusive
O=C(NC1CC1)c1ccc2c(Cl)c3c(nc2c1)CCCC3	FLuc counter 13µM, uPA surface inh inconclusive
COCCCNC(=O)C1CCCN(S(=O)(=O)c2ccc3c(c2)oc(=O)n3C)C1 (stereo not given)	none (no result: Rab9 prom act, ELG1 genotoxic, NPC1 prom act, uPA surface inh)
Cc1cccc(NC(=O)c2sc3ncnc(N(C)C4CCCCC4)c3c2C)c1C	none (no result: SMN2 splice enh, Rab9 prom act, ELG1 genotoxic, NPC1 prom act, uPA surface inh)
CC(C)(C)C(=O)Nc1ccc(-c2nc3ccccc3s2)cc1	FLuc counter 0.0151µM (no result: SMN2 splice enh, Rab9 prom act, ELG1 genotoxic, NPC1 prom act, uPA surface inh)
O=C(Nc1ccccc1F)c1ccc2c(Cl)c3c(nc2c1)CCC3	SMN2 splice enh inconclusive, FLuc counter 0.15µM (no result: Rab9 prom act, ELG1 genotoxic, NPC1 prom act, uPA surface inh)
COC(=O)c1sccc1-c1ccc(C(=O)Nc2cccc(Cl)c2)o1	SMN2 splice enh inconclusive, Rab9 prom act 3.55µM, FLuc counter 9.53µM, NPC1 prom act inconclusive
Cc1ccc(CN(Cc2ccco2)C(=O)COc2ccc(Cl)cc2)o1	none (no result: Rab9 prom act, ELG1 genotoxic, NPC1 prom act, uPA surface inh)
Cc1[nH]c(N=Nc2ccccc2)nc1N=Nc1ccccc1	FLuc counter 6.01µM (no result: SMN2 splice enh)
Cc1cccc2nc(CSc3nc4ccccc4o3)cn12	FLuc counter 15.1µM
